Measured values taken from the supplement of paper PMC11001985.

compound: C#CCNC(=O)CCSSCCC(=O)NCCc1ccc(C=O)c(C=O)c1; test: lysine labeling ratio R10:1 (500 µM / 50 µM probe), SILAC-ABPP in living cells; higher = lower intrinsic lysine reactivity toward the probe, active = 2 or less; conditions: HeLa; probe concentrations 500 vs 50 µM
Method in brief: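 Living SILAC light and heavy HeLa cells in PBS at room temperature were treated with an alkyne-tagged, disulfide-linked lysine probe at 50 µM or 500 µM, with forward and reverse label swaps. The mixed lysates were clicked to biotin-azide, digested with trypsin, captured on neutravidin, released with DTT, alkylated and run by LC-MS/MS on a TIMS-TOF Pro. R for each lysine is the filtered median high-probe/low-probe MS1 peptide ratio, taken again as the median over forward and reverse replicates. Any value above 20 is set to 20.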

Sequence of UniProt Q5T9A4 (Q5T9A4 whole entry): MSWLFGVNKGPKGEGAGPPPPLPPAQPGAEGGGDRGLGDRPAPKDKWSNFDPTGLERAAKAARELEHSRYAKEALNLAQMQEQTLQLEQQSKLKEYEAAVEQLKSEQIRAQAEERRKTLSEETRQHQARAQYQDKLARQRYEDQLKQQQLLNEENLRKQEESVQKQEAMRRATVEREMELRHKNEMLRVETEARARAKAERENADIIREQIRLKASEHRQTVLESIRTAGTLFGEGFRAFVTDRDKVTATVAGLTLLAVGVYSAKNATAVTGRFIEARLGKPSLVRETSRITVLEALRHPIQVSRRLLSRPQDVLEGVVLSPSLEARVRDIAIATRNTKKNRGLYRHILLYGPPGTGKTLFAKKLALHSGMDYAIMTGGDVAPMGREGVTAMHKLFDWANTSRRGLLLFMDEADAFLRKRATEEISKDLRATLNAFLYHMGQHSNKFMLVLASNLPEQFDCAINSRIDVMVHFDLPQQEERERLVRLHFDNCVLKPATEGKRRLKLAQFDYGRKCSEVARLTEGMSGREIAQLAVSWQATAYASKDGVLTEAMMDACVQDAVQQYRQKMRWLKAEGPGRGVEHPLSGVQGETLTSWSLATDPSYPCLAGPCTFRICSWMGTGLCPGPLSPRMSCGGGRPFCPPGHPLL
Sequence of UniProt P35579 (P35579 whole entry): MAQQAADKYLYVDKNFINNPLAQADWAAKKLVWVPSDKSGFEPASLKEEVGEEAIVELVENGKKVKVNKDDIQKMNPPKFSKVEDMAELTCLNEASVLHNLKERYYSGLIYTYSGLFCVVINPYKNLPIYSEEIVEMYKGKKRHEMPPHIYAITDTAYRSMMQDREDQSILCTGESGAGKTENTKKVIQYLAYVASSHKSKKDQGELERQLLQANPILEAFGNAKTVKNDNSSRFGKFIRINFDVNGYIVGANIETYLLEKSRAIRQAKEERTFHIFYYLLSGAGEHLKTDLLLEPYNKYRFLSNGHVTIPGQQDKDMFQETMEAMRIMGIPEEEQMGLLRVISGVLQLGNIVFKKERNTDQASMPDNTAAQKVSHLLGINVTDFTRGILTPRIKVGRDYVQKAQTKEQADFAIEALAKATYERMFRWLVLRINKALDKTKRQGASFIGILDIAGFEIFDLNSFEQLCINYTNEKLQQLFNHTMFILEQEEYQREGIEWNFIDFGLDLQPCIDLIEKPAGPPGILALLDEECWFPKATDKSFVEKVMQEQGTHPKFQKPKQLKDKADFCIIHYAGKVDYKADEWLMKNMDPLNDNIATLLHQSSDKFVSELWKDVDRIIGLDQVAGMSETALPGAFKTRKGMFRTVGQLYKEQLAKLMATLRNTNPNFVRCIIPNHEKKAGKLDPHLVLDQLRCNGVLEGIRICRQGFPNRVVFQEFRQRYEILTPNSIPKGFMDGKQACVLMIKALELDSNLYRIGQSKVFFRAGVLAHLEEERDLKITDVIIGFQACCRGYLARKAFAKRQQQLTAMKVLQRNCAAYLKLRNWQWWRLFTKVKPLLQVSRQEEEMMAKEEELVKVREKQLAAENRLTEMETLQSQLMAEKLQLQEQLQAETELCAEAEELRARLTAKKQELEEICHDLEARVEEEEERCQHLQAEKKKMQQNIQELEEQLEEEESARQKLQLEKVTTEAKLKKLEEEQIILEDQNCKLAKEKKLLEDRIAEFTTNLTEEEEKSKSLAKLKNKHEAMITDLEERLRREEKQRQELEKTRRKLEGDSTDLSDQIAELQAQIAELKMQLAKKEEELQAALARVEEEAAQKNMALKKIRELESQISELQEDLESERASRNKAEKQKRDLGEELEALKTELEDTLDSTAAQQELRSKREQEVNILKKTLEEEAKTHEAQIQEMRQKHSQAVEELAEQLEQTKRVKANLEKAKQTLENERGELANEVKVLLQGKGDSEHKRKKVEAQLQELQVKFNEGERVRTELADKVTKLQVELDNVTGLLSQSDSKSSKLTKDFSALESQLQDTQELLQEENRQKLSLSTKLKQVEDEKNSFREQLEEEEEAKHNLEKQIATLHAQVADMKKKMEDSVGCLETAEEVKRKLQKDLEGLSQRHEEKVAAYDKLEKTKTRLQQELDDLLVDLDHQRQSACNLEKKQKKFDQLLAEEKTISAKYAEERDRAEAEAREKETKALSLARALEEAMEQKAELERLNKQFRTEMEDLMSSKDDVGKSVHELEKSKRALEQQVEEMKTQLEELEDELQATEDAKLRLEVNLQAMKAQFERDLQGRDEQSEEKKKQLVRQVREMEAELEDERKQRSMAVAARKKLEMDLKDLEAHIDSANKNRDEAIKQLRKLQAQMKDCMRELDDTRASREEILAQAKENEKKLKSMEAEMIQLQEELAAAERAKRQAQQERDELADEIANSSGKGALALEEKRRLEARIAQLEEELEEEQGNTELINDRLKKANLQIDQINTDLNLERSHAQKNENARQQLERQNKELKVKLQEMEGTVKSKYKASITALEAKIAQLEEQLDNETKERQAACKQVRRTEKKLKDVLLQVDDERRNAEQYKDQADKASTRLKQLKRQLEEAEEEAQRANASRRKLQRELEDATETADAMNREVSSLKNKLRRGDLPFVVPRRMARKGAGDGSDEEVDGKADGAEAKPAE
Sequence of UniProt Q9UKM7 (Q9UKM7 whole entry): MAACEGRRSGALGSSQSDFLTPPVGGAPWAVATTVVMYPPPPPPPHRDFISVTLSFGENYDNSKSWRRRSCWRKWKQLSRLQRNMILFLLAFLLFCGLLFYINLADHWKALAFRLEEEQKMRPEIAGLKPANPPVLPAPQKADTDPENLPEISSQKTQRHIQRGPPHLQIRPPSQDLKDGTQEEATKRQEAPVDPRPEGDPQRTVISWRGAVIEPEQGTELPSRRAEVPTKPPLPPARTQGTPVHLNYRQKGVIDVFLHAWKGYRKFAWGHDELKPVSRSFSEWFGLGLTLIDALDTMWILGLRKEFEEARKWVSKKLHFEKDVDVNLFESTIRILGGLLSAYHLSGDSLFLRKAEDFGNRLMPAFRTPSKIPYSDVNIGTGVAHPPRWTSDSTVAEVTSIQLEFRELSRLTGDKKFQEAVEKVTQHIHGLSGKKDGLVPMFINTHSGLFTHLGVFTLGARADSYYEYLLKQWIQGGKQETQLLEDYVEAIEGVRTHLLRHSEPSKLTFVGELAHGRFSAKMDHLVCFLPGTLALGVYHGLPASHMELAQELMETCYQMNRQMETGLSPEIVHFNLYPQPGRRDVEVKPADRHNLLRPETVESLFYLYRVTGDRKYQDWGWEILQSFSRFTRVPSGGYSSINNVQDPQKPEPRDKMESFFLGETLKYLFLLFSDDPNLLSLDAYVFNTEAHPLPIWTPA
Sequence of UniProt P54289 (P54289 whole entry): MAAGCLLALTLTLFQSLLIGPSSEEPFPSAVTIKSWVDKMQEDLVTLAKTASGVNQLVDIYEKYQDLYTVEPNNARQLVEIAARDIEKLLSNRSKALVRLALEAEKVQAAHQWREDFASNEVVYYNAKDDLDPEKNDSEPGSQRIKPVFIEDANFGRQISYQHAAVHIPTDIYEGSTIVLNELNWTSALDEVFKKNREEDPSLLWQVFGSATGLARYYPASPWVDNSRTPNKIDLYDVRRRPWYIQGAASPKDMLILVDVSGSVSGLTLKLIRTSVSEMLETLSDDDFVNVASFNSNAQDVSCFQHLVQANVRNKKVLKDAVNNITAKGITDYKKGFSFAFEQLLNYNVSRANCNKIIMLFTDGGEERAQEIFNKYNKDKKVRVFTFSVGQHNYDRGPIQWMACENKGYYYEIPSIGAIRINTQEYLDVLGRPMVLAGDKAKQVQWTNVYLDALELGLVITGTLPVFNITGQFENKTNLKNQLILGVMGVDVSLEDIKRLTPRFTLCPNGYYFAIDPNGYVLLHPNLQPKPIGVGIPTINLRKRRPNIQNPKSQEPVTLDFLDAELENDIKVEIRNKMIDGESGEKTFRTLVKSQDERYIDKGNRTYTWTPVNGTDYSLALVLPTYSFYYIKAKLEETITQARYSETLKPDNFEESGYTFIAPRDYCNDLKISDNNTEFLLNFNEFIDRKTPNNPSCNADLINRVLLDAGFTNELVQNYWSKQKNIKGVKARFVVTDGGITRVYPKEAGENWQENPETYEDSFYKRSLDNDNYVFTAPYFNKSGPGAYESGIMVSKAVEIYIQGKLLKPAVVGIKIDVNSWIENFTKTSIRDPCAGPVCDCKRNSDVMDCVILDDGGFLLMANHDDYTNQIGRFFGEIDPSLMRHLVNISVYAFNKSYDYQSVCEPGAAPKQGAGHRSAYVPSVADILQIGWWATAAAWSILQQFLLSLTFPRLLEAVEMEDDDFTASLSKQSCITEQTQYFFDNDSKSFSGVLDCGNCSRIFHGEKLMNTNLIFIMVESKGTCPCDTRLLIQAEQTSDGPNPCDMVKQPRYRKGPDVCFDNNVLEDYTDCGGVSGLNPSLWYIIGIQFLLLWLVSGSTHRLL
Sequence of UniProt O95573 (O95573 whole entry): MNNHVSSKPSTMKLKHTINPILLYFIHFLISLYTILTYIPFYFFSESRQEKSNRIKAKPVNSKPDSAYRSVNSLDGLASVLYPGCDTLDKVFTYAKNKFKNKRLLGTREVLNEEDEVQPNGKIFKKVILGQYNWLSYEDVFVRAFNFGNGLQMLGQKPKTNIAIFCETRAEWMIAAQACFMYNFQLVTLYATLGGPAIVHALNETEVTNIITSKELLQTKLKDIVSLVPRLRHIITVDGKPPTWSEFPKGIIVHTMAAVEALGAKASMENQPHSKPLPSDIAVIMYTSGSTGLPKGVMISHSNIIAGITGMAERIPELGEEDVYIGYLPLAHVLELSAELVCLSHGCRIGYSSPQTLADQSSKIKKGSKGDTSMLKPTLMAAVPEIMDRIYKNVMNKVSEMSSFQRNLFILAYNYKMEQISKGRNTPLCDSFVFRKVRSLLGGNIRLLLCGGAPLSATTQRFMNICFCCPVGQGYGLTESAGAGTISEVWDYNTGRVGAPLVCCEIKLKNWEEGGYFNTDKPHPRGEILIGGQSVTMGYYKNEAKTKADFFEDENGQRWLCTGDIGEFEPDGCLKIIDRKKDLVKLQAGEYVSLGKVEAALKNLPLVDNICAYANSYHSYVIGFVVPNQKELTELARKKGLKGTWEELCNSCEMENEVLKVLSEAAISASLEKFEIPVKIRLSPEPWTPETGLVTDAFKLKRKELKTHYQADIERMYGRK

Target	lysine labeling ratio R10:1
KRT18 (lysine site: K119) (UniProt P05783)	6.22 (inactive)
TUBA1A (lysine site: K338) (UniProt Q71U36)	2 (active)
ROBO1 (lysine site: K214) (UniProt Q9Y6N7)	4.58 (inactive)
UniProt Q9UHN6 (lysine site: K1177)	6.32 (inactive)
UniProt P05787 (lysine site: K130)	9.55 (inactive)
GALNT2 (lysine site: K509) (UniProt Q10471)	3.5 (inactive)
PTBP1 (lysine site: K271) (UniProt P26599)	2.72 (inactive)
CACNA2D1 (lysine site: K586) (UniProt P54289)	2.9 (inactive)
LAMB1 (lysine site: K215) (UniProt P07942)	2.29 (inactive)
UniProt Q15149 (lysine site: K1175)	1.67 (active)
MAN1B1 (lysine site: K354) (UniProt Q9UKM7)	2.81 (inactive)
RPSA (lysine site: K52) (UniProt P08865)	1.63 (active)
ANXA7 (lysine site: K268) (UniProt P20073)	2.89 (inactive)
UniProt P60660 (lysine site: K98)	3.79 (inactive)
FN1 (lysine site: K116) (UniProt P02751)	5.35 (inactive)
RPL12 (lysine site: K54) (UniProt P30050)	0.658 (active)
UniProt Q13765 (lysine site: K82)	3.23 (inactive)
UniProt P62913 (lysine site: K178)	3.2 (inactive)
F11R (lysine site: K78) (UniProt Q9Y624)	3.33 (inactive)
UniProt Q00341 (lysine site: K1066)	6.11 (inactive)

Target	lysine labeling ratio R10:1
SLC25A5 (lysine site: K63) (UniProt P05141)	3.19 (inactive)
MYH9 (lysine site: K910) (UniProt P35579)	4.64 (inactive)
FLNA (lysine site: K2000) (UniProt P21333)	1.14 (active)
ATAD3B (lysine site: K214) (UniProt Q5T9A4)	2.61 (inactive)
ATAD3B (lysine site: K281) (UniProt Q5T9A4)	12.6 (inactive)
SPTBN2 (lysine site: K1874) (UniProt O15020)	5.9 (inactive)
TGFBR3 (lysine site: K686) (UniProt Q03167)	1.81 (active)
UniProt Q15149 (lysine site: K2452)	3.75 (inactive)
RAB2A (lysine site: K131) (UniProt P61019)	1.7 (active)
LAMC1 (lysine site: K1039) (UniProt P11047)	3.94 (inactive)
COPA (lysine site: K1134) (UniProt P53621)	2.48 (inactive)
UniProt O60245 (lysine site: K875)	1.6 (active)
SPTBN1 (lysine site: K1684) (UniProt Q01082)	1.83 (active)
FSCN1 (lysine site: K43) (UniProt Q16658)	1.7 (active)
CCT3 (lysine site: K427) (UniProt P49368)	0.772 (active)
NECTIN3 (lysine site: K249) (UniProt Q9NQS3)	5.88 (inactive)
ACSL3 (lysine site: K422) (UniProt O95573)	1.49 (active)
UniProt P62277 (lysine site: K43)	7.76 (inactive)
MYH9 (lysine site: K299) (UniProt P35579)	2.23 (inactive)
B2M (lysine site: K26) (UniProt P61769)	10.1 (inactive)
